High-throughput results deposited in PubChem by several laboratories.
Hsp70 activator: transcriptional activators of Hsp70. AID 1203. activation, % at 10 µM. HeLa Hsp70 promoter luciferase reporter, luminescence; scaled: vehicle 0, proteasome-inhibitor control 100%. 0.04% of 200,000 active;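 active = activation above the mean across all tested compounds plus 3 SD, cutoff set per campaign, cut at about 5.5% in these data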;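 note: 100% = MG132 at 30 µM as the positive control and 0% = DMSO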
S1P4 ag: activates the human S1P4 receptor. O95977. S1P4-expressing cell line, agonist reporter assay. activation, % at 4.98 µM. 0.35% of 220,000 active. AID 1509; in the data active = activation above about 11%;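 note: 0% = DMSO vehicle and 100% = reference agonist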
Ins promoter up: MIN6 insulin promoter up-regulation; z-score at 5 µM; 0.3% of 190,000 active; AID 1625; MIN6 insulin promoter-GFP reporter, high-content imaging; active compounds read high;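 active = z-score above 3 at 5 µM with at least 500 cells counted in the well; inconclusive = wells under 500 cells, flagged as cytotoxic or low count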
INS promoter inh: TRM-6 insulin promoter activity inhibition. 0.9% of 130,000 active. TRM-6 cells (human fetal islet line), insulin promoter-eGFP reporter, imaging; reporter expression induced with tamoxifen. inhibition, % at 2 µM;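 active = inhibition above the mean plus 3 SD, with well images judged a real hit on visual review, cut at about 60% in these data, passing the limit was not always enough; inconclusive = inhibition over the cutoff but images rejected on review; inactive = inhibition not above the cutoff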
S1P3 antag: antagonists of human S1P3 receptor. CHO S1P3 NFAT-BLA reporter, FRET fluorescence, antagonist mode. inhibition, % at 4.98 µM. Q99500. 0.27% of 170,000 active;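 active = inhibition above the plate cutoff, the mean inhibition of test wells on that plate plus 3 SD, cut at about 28% in these data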;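 note: cells challenged with S1P at its EC80 of 0.8 µM; blue over green emission ratio from cleaved BLA substrate after 4 h stimulation; 0% = S1P-stimulated wells and 100% = unstimulated DMSO-only wells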
Target sequence (Q99500 whole entry, looked up): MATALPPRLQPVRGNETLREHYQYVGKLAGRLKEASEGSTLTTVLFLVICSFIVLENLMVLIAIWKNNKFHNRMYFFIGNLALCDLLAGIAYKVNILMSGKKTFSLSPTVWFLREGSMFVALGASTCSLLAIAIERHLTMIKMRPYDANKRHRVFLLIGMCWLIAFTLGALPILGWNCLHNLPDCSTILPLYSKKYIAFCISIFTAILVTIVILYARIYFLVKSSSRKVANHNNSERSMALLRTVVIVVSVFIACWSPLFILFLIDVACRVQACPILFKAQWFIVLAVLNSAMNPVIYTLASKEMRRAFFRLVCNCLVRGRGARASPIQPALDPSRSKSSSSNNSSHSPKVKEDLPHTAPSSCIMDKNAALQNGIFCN
S1P4 antag: blocks the human S1P4 receptor; O95977; S1P4-expressing cells, antagonist mode, reporter read-out; inhibition, % at 4.98 µM; 0.26% of 220,000 active; AID 1510; in the data active = inhibition above about 29%;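 note: 0% = wells stimulated with agonist and 100% = vehicle wells without agonist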
* hit, by the source's call; i = inactive; u = inconclusive; x = not tested or not shown. Only some compounds are listed: those with a hit (about 1.5% of all), similar ones and a draw of the others.

SMILES | Hsp70 activator | S1P4 ag | Ins promoter up | INS promoter inh | S1P3 antag | S1P4 antag
O=C(O)c1ccccc1-c1ccccc1C(=O)Nc1cccc(O)c1 | 0 | 0 | 0.44 | x | -7 | -1
COc1ccc2ccccc2c1CN1CCN(Cc2ccccc2)CC1 | 0 | -1 | -1.9 | 78* | x | 4
O=C1CCC(C(=O)N2CCCC(C(=O)c3ccc4c5c(cccc35)CC4)C2)=NN1 (stereo not given) | 0 | 2 | x | 13 | 0 | -26
O=S(=O)(/C(=C/c1ccc(C(F)(F)F)cc1)c1nc2ccccc2[nH]1)c1ccccc1 | 3 | -1 | u | 50 | 8 | 92*
COc1cc2cc(CN(CCCO)S(=O)(=O)c3ccccc3Cl)c(=O)[nH]c2cc1OC | 0 | 1 | 0.29 | -54 | -35 | -8
Cc1cc(C)nc(N2CCCC(C(=O)NCCc3ccc(F)cc3)C2)n1 (stereo not given) | 0 | 0 | 0.15 | 86* | -36 | -10
Cc1ccc(NC(=O)COC(=O)CN2C(=O)C3CCCCC3C2=O)cc1S(=O)(=O)N1CCOCC1 (stereo not given) | 0 | 1 | -0.18 | -20 | -1 | -2
O=C(Nc1ccc(S(=O)(=O)Nc2nccs2)cc1)c1ccc(=O)[nH]c1 | 0 | 2 | x | 15 | -4 | 6
O=[N+]([O-])c1cccc(/C=N/Nc2nc(N3CCCCC3)nc(N3CCCCC3)n2)c1 | 0 | 2 | 0.02 | 71* | 12 | -10
Fc1c(F)c(F)c(CSc2nc3ccccc3[nH]2)c(F)c1F | 0 | -4 | -0.41 | 74 | 9 | -6
Cc1cccc(C(=O)N/N=C/c2ccncc2)c1 | 0 | 0 | 0.3 | x | x | -12
O=S(=O)(Cc1ccccc1)NCc1ccccn1 | 0 | -1 | -0.12 | -107 | 103* | -5
Cc1ccc(C)c(S(=O)(=O)N2CCN(c3ncccn3)CC2)c1 | 0 | 0 | 0.58 | x | -8 | -5
Cc1cc(N2CCCC2=O)cc(C)c1CN1C(=O)c2ccccc2C1=O | 0 | 1 | 0.1 | -145 | 16 | -2
Cc1snc(S(=O)(=O)/C(C#N)=N\Nc2ccccc2)c1C#N | 0 | 0 | -0.46 | 4 | x | 9
COc1ccc(OC)c(C2C3CN(C(C)C)CC=C3C(C#N)=C(N)C2(C#N)C#N)c1 (stereo not given) | 0 | 1 | 17* | -479 | -21 | -1
N#Cc1ccsc1NC(=O)COc1ccc(-c2nnco2)cc1 | 0 | -1 | 0.17 | 65* | -5 | 6
Cc1ccnc(NC(=S)NC(=O)c2cccs2)c1 | 0 | 1 | 0.2 | -7 | -5 | -19
CC1(C)Cc2c(c(-c3ccccc3)[nH]c(=O)c2C#N)CO1 | 0 | 0 | 3.4* | x | 2 | -11
Cc1ccc(-c2csc3nc[nH]c(=O)c23)cc1 | 0 | 0 | 0.97 | x | -8 | 1
CCOC(=O)c1ccc(NC(=O)CSC(=S)N2CCOCC2)cc1 | 0 | -2 | -0.17 | -62 | -18 | -3
CCS(=O)(=O)n1nc(-c2ccc(Cl)cc2)nc1SC | 1 | 3 | 0.45 | 72* | x | -2
CC(C)Cn1c(N)c(C(=O)COC(=O)c2cnc(Cl)c(Cl)c2)c(=O)n(C)c1=O | 0 | 2 | -1.1 | 64 | -3 | 7
COc1ccc(NC(=O)c2ccco2)cc1NC(=O)c1ccc(Br)o1 | 0 | 1 | 0.1 | 73* | -7 | -8
Cc1cc(C)c(S(C)(=O)=O)c(N(C)N)n1 | 0 | 2 | -0.28 | 75* | -16 | -8
SMILES | Hsp70 activator | S1P4 ag | Ins promoter up | INS promoter inh | S1P3 antag | S1P4 antag
C[C@H](N)C(=O)OCc1ccc([N+](=O)[O-])cc1 | x | 1 | 0.19 | x | -12 | -4
CCN(CC)CCOC(=O)c1ccc(Cl)cc1 | 0 | 0 | 0.34 | -25 | x | 4
COC(=O)c1c(N2C(=O)Nc3ccccc3N2O)sc2c1CCCC2 | 0 | 2 | -0.21 | 69* | -1 | 1
Cc1cc(C)n(-c2ccc(OCC(=O)O)nn2)n1 | 0 | 1 | 3.3* | -10 | -3 | -6
COc1cc2c3nnc(-c4ccc(F)cc4)c-3cn(Cc3ccccc3F)c2cc1OC | 0 | 1 | 6.3* | i | 2 | -8
NC(=O)[C@@H]1CCCN1Cc1nc(-c2cccs2)no1 | 0 | 1 | -1.4 | x | 0 | -13
Cc1ccc(-c2csc(C(C#N)=C3CCCC3)n2)cc1 | 0 | 1 | 1.2 | 75* | x | -16
CC(C)c1ccc(/C=N/NC(=O)CN(c2cccc(Cl)c2Cl)S(C)(=O)=O)cc1 | 0 | 0 | -0.13 | x | x | -8
COc1ccccc1NC(=O)CCN1CCN(CCC(=O)Nc2ccccc2OC)CC1 | x | x | 0.49 | x | 12 | x
CN(Cc1ccc(O)cc1)C1CCCCC1 | -1 | 0 | -0.92 | 92* | 16 | -18
CCOC(=O)C1(C)C=C(Nc2ccc(C)cc2)C(=O)N1c1ccc(C)cc1 (stereo not given) | 0 | 1 | -0.06 | 70* | -4 | -2
COC(=O)c1sc2ccccc2c1-n1cccc1C(=O)C(=O)Nc1ccc(F)cc1 | 0 | -2 | 5.4* | 54 | x | 8
Cc1ccc(N=C2NC(=O)/C(=C/c3cn(C)c4ccccc34)S2)cc1C | 0 | 0 | 3* | x | 12 | 4
O=C(O)CNS(=O)(=O)c1ccc2c(c1)CCCC2 | 0 | 1 | 0.68 | x | -13 | -14
COc1cccc(OC)c1OCCOc1ccccc1OC(C)C | 0 | 1 | 0.21 | -6 | x | -7
Nc1ccc2nc3c(=O)n(CCc4ccccc4)c(=O)[nH]c3nc2c1 | x | 0 | 1.2 | x | 8 | 16
C/C=C/CSc1nc2c(c(=O)[nH]c(=O)n2C)n1CCC | 0 | -1 | 0.27 | 82* | 0 | -5
COc1cccc(N2C(=O)C(CC(=O)Nc3ccccc3)N(C3CCCCC3)C2=O)c1 (stereo not given) | 0 | 0 | -1.4 | -91 | x | -14
CCOC(=O)c1sc(NC(=O)c2ccccc2C(=O)O)c(C(=O)OCC)c1C | x | 2 | -0.34 | x | -7 | -2
O=C(c1cc([N+](=O)[O-])ccc1Cl)N1c2ccccc2Sc2ccccc21 | 0 | -1 | -0.19 | -29 | 2 | -15
Cc1ccc(N2C=Nc3ccc(C)c4nc(C)cc2c34)cc1 | 0 | -1 | 0.02 | 85* | x | 0
CCCC(=O)N(c1ccc(OCC)cc1)C1C=CS(=O)(=O)C1 (stereo not given) | 0 | -2 | -0.87 | 19 | -11 | -14
Cc1nnc(NC(=O)CSc2nnc(Cc3cccn3C)n2-c2cccc(C(F)(F)F)c2)s1 | 0 | 0 | 0.93 | x | 88* | -6
COc1ccc(/C=C(\C#N)C(=O)OCC(=O)NC(=O)NCCC(C)C)cc1 | 0 | 0 | x | -20 | 0 | 1
COc1ccc2nc(SCC(=O)Nc3c(C)cccc3C)[nH]c2c1 | 0 | 1 | 3.3* | -8 | x | 0
SMILES | Hsp70 activator | S1P4 ag | Ins promoter up | INS promoter inh | S1P3 antag | S1P4 antag
Cc1cc(C)c2nc(NNC(=O)c3cc(-c4cccs4)nc4ccccc34)sc2c1 | 0 | 1 | 3.7* | u | 6 | 1
CSc1nc(-c2ccc(Cl)cc2)nn1C(=O)c1ccco1 | 0 | 2 | 1.2 | 83* | x | -12
O=Cc1sc(Nc2ccccc2)nc1Cl | 0 | 1 | 3.7* | -245 | -19 | -30
Fc1ccc(N/N=C/c2cccnc2)c(F)c1 | 0 | 0 | 0.79 | 50 | -3 | 0
Cc1ccc(NC(=O)Nc2ccc([N+](=O)[O-])cc2)nc1 | 0 | -1 | 0.32 | x | -9 | -6
c1ccc(OCCOCCSc2ncccn2)cc1 | 0 | 2 | -0.16 | 81* | 13 | -11
